Laboratory results as given in PubChem BioAssay (NCATS).
Records with an inconclusive call do not appear. Values without a mark were called inactive. Activity calls are given as the source filed them. Calls follow the shape of the dose curve; as a rule, active = well fitted cell-killing curve with a large enough effect; inconclusive = small, poorly fitted or top-dose-only effect, or effect the other way; inactive = no such curve, though single readings can be large or run the other way.

assay: Quantitative High-Throughput drug screen in 47 multiple myeloma cell lines against the NCATS MIPE library collection: AMO1_DSMZ cell viability assay (AID 1918927; also: nearly all actives have a fitted effect of over 30% in size); conditions: AMO1 myeloma cells viability, CellTiter-Glo ATP luminescence, 48 h; series mostly up to 45.8 µM; viability, % of DMSO: at the top concentration
Summary of the method: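 Myeloma cells (500 per well) were exposed to MIPE 4.0 compounds by pin transfer and incubated 48 hours at 37C, 5% CO2. Viability was read as ATP by CellTiter-Glo luminescence, normalised to DMSO (100%) and media-only (0%) wells.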
Potency is read from the fitted curve at half-maximal effect.

Row | SMILES | Potency | viability, % of DMSO [%]
1 | CC(C)(O)C(=O)Nc1ccc([N+](=O)[O-])c(C(F)(F)F)c1 | 11.8 µM (active) | –
2 | COC1=C[C@@H]2[C@@H]3Cc4ccc(OC)c(O)c4[C@]2(CCN3C)CC1=O | 3.32 µM (active) | –
3 | C=C1C[C@H]2[C@H]3CCC(=O)[C@@]3(C)CC[C@@H]2[C@@]2(C)C=CC(=O)C=C12 | 18.7 µM (active) | –
4 | CCCCCC[C@H]1C(=O)O[C@H](C)[C@H](NC(=O)c2cccc(NC=O)c2O)C(=O)O[C@@H](C)[C@@H]1OC(=O)CC(C)C | 0.235 µM (active) | –
5 | CN1CCN(c2ccc([N+](=O)[O-])c3no[n+]([O-])c23)CC1 | 16.6 µM (active) | –
6 | O=C(N[C@@H](COc1ccc2[nH]c(=O)[nH]c2c1)c1ccccc1)c1cccn(Cc2ccc(F)c(F)c2)c1=O | 18.7 µM (active) | –
7 | C=C[C@@H]1CN2CCC1C[C@H]2[C@H](O)c1ccnc2ccccc12 (some centres undefined) | – | 101
8 | Cc1c(N)nc([C@H](CC(N)=O)NC[C@@H](N)C(N)=O)nc1C(=O)N[C@H](C(=O)N[C@@H](C)[C@H](O)[C@@H](C)C(=O)N[C@@H](C(=O)NCCc1nc(-c2nc(C(=O)NCCC[S+](C)C)cs2)cs1)[C@@H](C)O)C(O[C@H]1O[C@H](CO)[C@H](O)[C@@H](O)[C@@H]1O[C@H]1O[C@H](CO)[C@@H](O)[C@H](OC(N)=O)[C@H]1O)c1cnc[nH]1 (some centres undefined) | 0.296 µM (active) | –
9 | C[C@]12CC[C@H]3[C@@H](CCC4=CC(=O)CC[C@@]43C)[C@H]1CC[C@H]2O | – | 76.5
